Data: PubChem BioAssay AID720533 (National Center for Advancing Translational Sciences (NCATS), 2013)
Values joined by “and” are separate entries in the source; they are usually repeats but may differ in a detail not shown here. Equal values may be shown once. In all, about 18,000 compounds went through this assay and about 750 (4.2%) were called active. Not shown: some 13% with an inconclusive outcome. Calls come from the whole dose curve; tested in HEK293 cells. Shown is part of a subset that was picked to be rich in actives. A structure can be active in one record and inactive in another.

Experiment: qHTS for Inhibitors of binding or entry into cells for Lassa Virus
Details: Lassa virus pseudotyped entry inhibition, cell-based qHTS; series mostly up to 49.2 µM; activity change, negative = inhibition: at the top concentration
% is set by controls: 0 for no effect and ±100 for the full control effect; potency is the fitted concentration of half-maximal effect.

Row | Structure (SMILES) | activity change, negative = inhibition | Potency
1 | C[C@@H]1O[C@@H](OC[C@H]2O[C@@H](Oc3cc(O)c4c(c3)O[C@H](c3ccc(O)c(O)c3)CC4=O)[C@H](O)[C@@H](O)[C@@H]2O)[C@H](O)[C@H](O)[C@H]1O | -8.36% (inactive) | –
2 | COC1=C[C@H](C(=O)NCc2ccccc2)[C@@]2(C)Cc3ccccc3[C@@H]2CC1=O | -4.25% [at 8.59 µM] (inactive) | –
3 | CCC1CN(CCNC(=O)c2cccc(C)n2)Cc2cc(OC)ccc2O1 (configuration not stated) | -1.6% (inactive) | –
4 | COC(=O)C12C[C@H](C)C3C(C)C(c4ccccc4C31)N2C(=O)C(F)(F)F (some centres not stated) | 4.09% [at 8.59 µM] (inactive) | –
5 | O=C(C1CCCCC1)N1C[C@H](O)[C@H](n2cc(-c3ccc(F)cc3)nn2)C[C@@H]1c1ccccc1 | -16.6% (inactive) | –
6 | COC(=O)[C@H](CC(C)C)NS(=O)(=O)c1c(F)cccc1F | 15.1% (inactive) | –
7 | Cc1ccc(/C(=C/CN2CCCC2)c2ccccn2)cc1 | inactive | –
8 | COCCN1C(=S)NC(c2cccc(F)c2)C(C(=O)OC)=C1C (configuration not stated) | 11% [at 8.59 µM] (inactive) | –
9 | COc1ccccc1-c1nc(NCCNC(C)=O)c2ccccc2n1 | 0.865% (inactive) | –
10 | CCOC(=O)[C@H](CCc1ccccc1)N[C@@H](C)C(=O)N1CC2(C[C@H]1C(=O)O)SCCS2 | -3.33% (inactive) | –
11 | Cc1cccc(CNC(=O)c2cnn(-c3nccc(-c4ccccc4F)n3)c2C2CC2)n1 | -0.396% (inactive) | –
12 | CCC1CN(CCNC(=O)c2ccsc2)Cc2cc(OC)ccc2O1 (configuration not stated) | -13.6% (inactive) | –
13 | CN[C@@H]1[C@@H](O)[C@@H](O[C@@H]2[C@H](O)[C@H](O[C@H]3OC(CN)=CC[C@H]3N)[C@@H](N)C[C@H]2N)OCC1(C)O (some centres not stated) | -1.11% (inactive) | –
14 | Oc1ccc(Cl)c2c1CCC2 | -0.737% (inactive) | –
15 | CNCC[C@H](Oc1ccc(C(F)(F)F)cc1)c1ccccc1 | – | inactive and 28.2 µM (active)
16 | COc1ccccc1-c1ccnc(-n2ncc(C(=O)NCCCN3CCOCC3)c2C)n1 | 3.84% (inactive) | –
17 | C#C[C@]1(OC(=O)CCCCCC)CC[C@H]2[C@@H]3CCC4=CC(=O)CC[C@@H]4[C@H]3CC[C@@]21C | – | 31.6 µM (active)
18 | COC12CC[C@@]3(C[C@@H]1C(C)(O)C(C)(C)C)[C@H]1Cc4ccc(O)c5c4[C@@]3(CCN1CC1CC1)[C@H]2O5 (some centres not stated) | – | 28.2 µM (active)
19 | O=c1cc(-c2ccc(O)cc2)oc2c([C@@H]3O[C@H](CO)[C@@H](O)[C@H](O)[C@H]3O)c(O)cc(O)c12 | -0.528% (inactive) | –
20 | O=C(C=Cc1ccccc1)Nc1cccc(C(=O)N2CCCCC2)c1 | inactive | –
21 | C=C(CCN1C=C(C(=O)OCC)C(c2ccccc2)NC1=O)OC (configuration not stated) | -11% [at 8.59 µM] (inactive) | –
22 | CC[C@]1(O)C[C@@H]2CN(CCc3c([nH]c4ccccc34)[C@@](C(=O)OC)(c3cc4c(cc3OC)N(C)[C@H]3[C@@](O)(C(=O)OC)[C@H](OC(C)=O)[C@]5(CC)C=CCN6CC[C@]43[C@@H]65)C2)C1 | – | inactive and 22.4 µM (active)
23 | CS(=O)(=O)c1ccc(Oc2nccc(-c3c(-c4ccc(F)cc4)ncn3C3CCNCC3)n2)cc1 | -23.2% (inactive) | –
24 | NCCCNCCCCN(CCCN)/[N+]([O-])=N/O | 3.12% (inactive) | –
25 | CC[C@H](C)[C@H](NC(=O)[C@@H](N)CCC(=O)O)C(=O)N[C@@H](CC(C)C)C(=O)N[C@@H](CC(=O)O)C(=O)N[C@H](C(=O)N1CCC[C@H]1C(=O)N[C@@H](CO)C(=O)N[C@H](C(=O)O)[C@@H](C)O)C(C)C | -17.7% (inactive) | –
26 | COC(C)C(C(=O)OCC1=CCN2CC[C@H](O)[C@@H]12)C(C)C (some centres not stated) | -11.7% (inactive) | –

Row | Structure (SMILES) | activity change, negative = inhibition | Potency
27 | COC(=O)C(C(=O)OC)[C@@H](NC=O)c1ccccc1 | inactive | –
28 | CCCCCCCC/C=C\CCCCCCCC(=O)NCC(=O)O | -9.14% (inactive) | –
29 | CCOC(=O)Cn1c(=O)sc2cccc(Cl)c21 | -6.52% (inactive) | –
30 | COc1ccc(CC(N)C(=O)NC2C(O)[C@H](n3cnc4c(N(C)C)ncnc43)O[C@@H]2CO)cc1 (some centres not stated) | – | 3.98 µM (active)
31 | C[C@H]1Cc2c(COc3ccccc3)nc3c(c2CO1)CN(C(=O)Nc1cccc(C#N)c1)CC3 | -15.7% [at 8.59 µM] (inactive) and -11.7% [at 8.59 µM] (inactive) | –
32 | C[C@H]1Cc2c(-c3ccccc3)nc3c(c2CO1)CN(S(=O)(=O)c1ccc(Cl)c2nonc12)CC3 | -12.5% [at 8.59 µM] (inactive) | –
33 | COc1ccc(C[C@H](N)C(=O)N[C@@H]2[C@H](O)[C@H](n3cnc4c(N(C)C)ncnc43)O[C@@H]2CO)cc1 | – | 2.51 µM (active)
34 | COC(=O)C1=C(C(=O)OC)[C@@H]2N(C)c3ccccc3[C@@]23C[C@@H](C(=O)OC)N(C(=O)c2ccco2)C3=N1 | 11.9% [at 8.59 µM] (inactive) | –
35 | CCCc1c2oc(C(=O)O)cc(=O)c2cc2c(=O)cc(C(=O)O)n(CC)c12 | inactive | –
36 | Nc1nccc(-c2c(-c3ccc(F)cc3)ncn2CCCN2CCOCC2)n1 | 97% (inactive) | –
37 | COc1ccc(NC(=O)C[C@H]2C(=O)N(CCc3ccccc3)C[C@@H]2C)cc1 | -3.95% (inactive) | –
38 | CCCCN1CC(COCc2ccccc2)OCCS1(=O)=O (configuration not stated) | 14.1% (inactive) | –
39 | CC(C)(Cc1c[nH]c2ccc(Cl)cc12)NCCOc1ccccc1OCC1CC1 | – | 28.2 µM (active)
40 | CCCCN1C[C@H](c2ccc(Br)cc2)[C@@H](CC(=O)Nc2ccc(Br)cc2)C1=O | -23.4% (inactive) | –
41 | Fc1ccc(C(OCCN2CCN(C/C=C\c3ccccc3)CC2)c2ccc(F)cc2)cc1 | – | 28.2 µM (active)
42 | COC1CC(OC2CC[C@@]3(C=O)C4CC[C@]5(C)C(C6=CC(=O)OC6)CC[C@@]5(O)C4CC[C@]3(O)C2)OC(C)C1O (some centres not stated) | – | 0.282 µM (active)
43 | CCCCC/C=C\C/C=C\C/C=C\CCCCCCC(N)=O | 4.71% (inactive) | –
44 | CC[C@@H]1Cc2cc(O)ccc2C2=C1c1ccc(O)cc1C[C@H]2CC | – | 20 µM (active)
45 | C=C(C)C1CC=C(CO)CC1 (configuration not stated) | -12% (inactive) | –
46 | O=C(Nc1ccc(O)cc1)c1ccccc1O | inactive | –
47 | Cc1ccc(-c2ccnc(-n3ncc(C(=O)N(C)Cc4cccc5ncccc45)c3C3CC3)n2)o1 | -21.1% (inactive) | –
48 | O=C1OCCN1C(=O)[C@H]1[C@H](c2ccc(F)cc2)C(c2ccccc2)=NN1c1ccc(Br)cc1 | inactive | –
49 | CC[N+](C)(CC)CCC[n+]1c(-c2ccccc2)c2cc(N)ccc2c2ccc(N)cc21 | – | 3.16 µM (active)
50 | CCCCCCc1cc2cc(OC)c(OC)cc2c2c(C(=O)OC)c(C(=O)OC)c(C(=O)OC)n12 | -14.4% [at 8.59 µM] (inactive) | –
51 | COc1ccc(-c2c(C)cc3oc(=O)cc(-c4ccccc4)c3c2C)cc1F | 8.65% (inactive) | –
52 | C=CC1=C2C=C(C3CC3)N(C(CO)CO)C=C2C(=O)C(C)(OC(=O)c2ccco2)C1=O (configuration not stated) | 4.32% [at 8.59 µM] (inactive) | –

Row | Structure (SMILES) | activity change, negative = inhibition | Potency
53 | Nc1nc2[nH]c(=O)c(=O)[nH]c2c(=O)[nH]1 | 5.82% (inactive) | –
54 | CO[C@H]1[C@@H](O)[C@H](N)[C@@H](O[C@H]2O[C@H]([C@H](C)N)CC[C@H]2N)[C@H](O)[C@@H]1N(C)C(=O)CN | -19.4% (inactive) | –
55 | COc1cccc(CN2CCC3(CC2)c2ccccc2[C@@H](NC(=O)c2ccccc2OC)[C@@H]3O)c1 | -19.8% (inactive) | –
56 | C=CCOC(=O)C(=C)C | -1% (inactive) | –
57 | CCCCC/C=C\C/C=C\CCCCCCCCCC(=O)NCC(=O)O | 2.05% (inactive) | –
58 | CC(=O)OCC(=O)[C@@]1(O)CCC2C3CCC4=CC(=O)CC[C@@]4(C)[C@]3(F)C(O)C[C@]21C (some centres not stated) | 2.6% (inactive) | –
59 | CC(C)C[C@@H](CC(=O)N[C@@H](CCC(=O)O)CC(=O)O)NC(=O)[C@@H]1CCCC[C@H]1NC(=O)C[C@@H](NC(=O)C[C@H](Cc1c[nH]c2ccccc12)NC(=O)[C@@H]1CCCC[C@H]1N)C(C)C | -0.613% (inactive) | –
60 | CC1C(O)CC2C(C(=O)O)=CO[C@@H](O[C@H]3OC(CO)C(O)C(O)C3O)C21 (some centres not stated) | -0.42% (inactive) | –
61 | CC(C)c1cnc(NC(=O)Cc2ccccc2)s1 | 19.7% (inactive) | –
62 | CC(C)(O)CCC(O)[C@@](C)(O)C1CC[C@]2(O)C3=CC(=O)C4CC(O)C(O)C[C@]4(C)C3CC[C@]12C (some centres not stated) | -0.611% (inactive) | –
63 | O=[N+]([O-])c1ccc(CN2CC(N3CC=CC3)CS2(=O)=O)cc1 (configuration not stated) | 14.7% (inactive) | –
64 | COC(=O)C12C[C@@H](C)C3C(C)C(c4ccccc4C31)N2C(=O)C(F)(F)F (some centres not stated) | 4.36% [at 8.59 µM] (inactive) | –
65 | Cc1cccc(CNc2ccnc(-c3cccnc3)n2)c1 | -0.505% (inactive) | –
66 | CCCCC[C@H](O)/C=C/[C@@H]1[C@@H](CC(=O)CCC(=O)O)[C@@H](O)C[C@H]1O | -8.8% (inactive) | –
67 | O=C1NC(CC(=O)N2CCC(n3c(C4CCC4)nc4cccnc43)CC2)c2ccccc21 (configuration not stated) | -11.6% (inactive) | –
68 | Fc1cccc(/C=N\N=C/c2cccc(F)c2)c1 | 2.67% (inactive) | –
69 | CN(Cc1cccc2ncccc12)C(=O)c1cnn(-c2nccc(-c3ccccc3F)n2)c1C1CC1 | – | 12.6 µM (active)
70 | CC1(C)S[C@@H]2[C@H](N=CN3CCCCCC3)C(=O)N2[C@H]1C(=O)O | 3.64% (inactive) | –
71 | Cc1ccc(-c2ncc(Cl)cc2-c2ccc(S(C)(=O)=O)cc2)cn1 | -8.61% (inactive) | –
72 | COc1ccc(CCC(=O)c2c(O)cc(OC3OC(CO)C(O)C(O)C3O[C@@H]3OC(C)C(O)C(O)C3O)cc2O)cc1O (some centres not stated) | -1.94% (inactive) | –
73 | O=C(NCC1Cc2cc(F)cc(-c3cnccn3)c2O1)C1COc2ccccc2O1 (configuration not stated) | -10.2% (inactive) | –
74 | C=CCOC(=O)N[C@@H](CC(C)C)C(C(=O)OC)=C(C)NCc1ccccc1 | -29.4% [at 8.59 µM] (inactive) | –
75 | Cc1ccc(S(=O)(=O)N2CCC(=O)N([C@H](COCc3ccccc3)Cc3ccccc3)CC2)cc1 | -0.656% (inactive) | –
76 | CCN(CC)CCCN=C1NC(c2ccccc2)C(C(=O)OC)=C(C)N1CC (configuration not stated) | 9.38% [at 8.59 µM] (inactive) | –
77 | C=C1/C(=C\C=C2\CCCC3(C)C2CCC3C(C)/C=C/C(O)C2CC2)CC(O)CC1O (configuration not stated) | – | 10 µM (active)
